Results on 37 molecules are retold here after PubChem BioAssay (EPA / NIEHS).

One may read the AC50 as the midpoint of the concentration-response curve, whichever way the signal moves.

Each structure is given as a SMILES string. Several values for one entry are separate records, joined by “and”; a condition that tells them apart may be missing. Equal values may be shown once. Records with an inconclusive call do not appear. The source holds several records for some structures; these can differ, active in one and inactive in another. Activity calls are given as the source filed them. Rule for the calls: active = hit-call score of the fitted dose curve at least 0.9, where 1 is the maximum; inconclusive = response in the unintended direction; inactive = score below 0.9.

Chain of Cellular tumor antigen p53 (Homo sapiens) (P04637 whole entry, looked up, the tested form may be a part): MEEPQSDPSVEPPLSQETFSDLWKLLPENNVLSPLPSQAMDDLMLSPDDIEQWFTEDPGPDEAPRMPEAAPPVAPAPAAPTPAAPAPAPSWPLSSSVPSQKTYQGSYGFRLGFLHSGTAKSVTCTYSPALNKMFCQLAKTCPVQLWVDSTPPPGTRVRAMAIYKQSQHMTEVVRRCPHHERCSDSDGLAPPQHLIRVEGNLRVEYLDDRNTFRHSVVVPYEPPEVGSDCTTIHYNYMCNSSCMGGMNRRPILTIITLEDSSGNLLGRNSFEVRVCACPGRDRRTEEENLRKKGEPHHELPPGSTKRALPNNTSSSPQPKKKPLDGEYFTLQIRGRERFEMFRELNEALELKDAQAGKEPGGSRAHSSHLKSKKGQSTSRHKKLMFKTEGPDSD

This assay deals with Cellular tumor antigen p53 (Homo sapiens) (UniProt P04637). Nature of the assay: TOX21_p53_BLA_p2_ratio: Tox21 HCT-116 p53 Agonism Beta-lactamase Assay, Ratio, Phase 2 (AID 2283592). An excerpt:
TOX21_p53_BLA_p2 is a cell-based, single-readout assay that uses HCT116, a human intestinal cell line, […] in a 1536-well plate.TOX21_p53_BLA_p2_ratio is an assay readout measuring reporter gene via receptor activity and designed using inducible reporter (beta lactamase induction) detected with GAL4 b-lactamase reporter gene. The signal is derived from the ratio of cleaved (ch2) to uncleaved (ch1) reporter gene substrate used as the measure of target activity.Data from the assay component TOX21_p53_BLA_p2_ratio was analyzed into 1 assay endpoint. This assay endpoint, TOX21_p53_BLA_p2_ratio, was analyzed in the positive analysis fitting direction relative to DMSO as the negative control and baseline of activity. Using a type of inducible reporter, gain-of-signal activity can be used to understand changes in the reporter gene as they relate to the gene TP53. Furthermore, this assay endpoint can be referred to as a primary readout, because this assay has produced multiple assay endpoints and this ratio serves a reporter gene function to understand target activity. To generalize the intended target to other relatable targets, this assay endpoint is annotated to the DNA binding intended target family, where the subfamily is tumor suppressor.
Thawing Method: Place 14 mL of pre-warmed thaw medium into a 15 mL of conical tub. Remove the vial of cells to be thawed from liquid nitrogen and thaw rapidly by placing at 37C in a water bath with gentle agitation for 1-2 minutes. Decontaminate the vial by wiping with 70% ethanol before opening in a biological safety cabinet. Transfer the vial contents drop-wise into 14 mL of thaw medium in a sterile 15-mL conical tub. Centrifuge cells at 900 rpm for 4 minutes and resuspend in thaw medium. Transfer contents to the T75 tissue culture flask containing Thaw Medium and place flask in a humidified 37C/5% CO2 incubator. Switch to growth medium at first passage.Propagation Method: Aspirate medium, rinse once in DPBS, add 0.25% Trypsin/EDTA and swirl to coat the cell evenly. Add an equal volume of Growth Medium to inactivate Trypsin after 2-3 minutes incubation at 37C. Centrifuge cells at 900 rpm for 4 minutes and resuspend in growth medium. Cell should be passage or fed at least twice a week.Assay Protocol: Harvest cells from culture in growth medium and resuspend in assay medium. 2.2 Dispense 4000 cells/5 uL/well into 1536-well black/clear bottom plates using a Multidrop dispenser. After the cells were incubated at 37C for 5 hours, 23 nL of compounds dissolved in DMSO were transferred to the assay plate by a PinTool resulting in a 217-fold dilution. Incubate the plates for 16 hours at 37C, 5% CO2. Add 1 uL of 6X LiveBLAzer FRET B/G (CCF4-AM) Substrate Mixture to each well using a BioRAPTR dispenser and incubate the plates at room temperature for 2 hours. Measure fluorescence intensity at 460 and 530 nm emission and 405 nm excitation by an Envision detector. Data is expressed as the ratio of 460nm/530nm emissions. Add 4 uL of Cell-titer Glo to each well using BioRAPTR and incubate the plates at room temperature for 2 hours. Measure fluorescence intensity by a VewLux plate reader.
Take `CCCCCCCCCCCCCN1CC(C)OC(C)C1` (stereo not given): the outcome was inactive.

Regarding `CC(C)(OOC(C)(C)c1ccccc1)c1ccccc1`, the result was inactive.

Turning to `Nc1ccc(N=Nc2ccccc2)cc1`, the outcome was inactive.

On to `C1=Cc2cccc3cccc1c23`, for which the outcome was inactive.

In the case of `C[N+](C)(C)CC1CO1` (stereo not given), the outcome was inactive.

Consider `c1ccc(NNc2ccccc2)cc1`, for which the result was inactive.

Turning to `CCCCOC(=O)c1ccccc1C(=O)OCc1ccccc1`, the result was inactive.

With `Cc1ccc(N=C=O)cc1N=C=O`, the result was inactive.

Consider `Nc1ccc(Cl)cc1N`, for which the outcome was inactive.

In the case of `Cc1cccc(N)c1N`, the result was inactive.

For the molecule `Nc1ccc(Oc2ccc(N)cc2)cc1`, the outcome was inactive.

`ClC1=C(Cl)C2(Cl)C3C(Cl)C=CC3C1(Cl)C2(Cl)Cl` (stereo not given): the outcome was inactive.

`CC(C)(C)OOC(=O)c1ccccc1`: the outcome was inactive.

`CCN(CC)N=O`: the outcome was inactive.

Turning to `O=P(OCCCl)(OCCCl)OCCCl`, the result was inactive.

`Cn1cc(-c2ccccc2)c(=O)c(-c2cccc(C(F)(F)F)c2)c1`: the result was inactive.

Take `OCCCBr`: the outcome was inactive.

For `CN(C)C(=O)Nc1ccc(Cl)cc1`, the outcome was inactive.

Consider `Nc1ccc(Cc2ccc(N)cc2)cc1`, for which the outcome was inactive.

As for `O=C(N[C@H](c1ccccc1)[C@@H]1CN2CCC1CC2)c1c(Cl)ccc(C(F)(F)F)c1Cl`, the result was inactive.

Regarding `CCC12COCN1COC2`, the result was inactive.

On to `CN(C)c1ccc(C(=O)c2ccc(N(C)C)cc2)cc1`, for which the AC50 was 748 nM (active) and 1.29 µM (active).

As to `ClC1=C(Cl)[C@]2(Cl)[C@H]3[C@H]([C@@H]4C=C[C@H]3C4)[C@@]1(Cl)C2(Cl)Cl`, the outcome was inactive.

As to `CCN(CC)CCO`, the outcome was inactive.

Turning to `Cc1cc(N=Nc2ccccc2C)ccc1N`, the outcome was inactive and the AC50 is 73.1 µM (active).

Regarding `OCCCl`, the outcome was inactive.

For the molecule `CN(C)[C@@H]1C(=O)C(C(N)=O)=C(O)[C@@]2(O)C(=O)C3=C(O)c4c(O)cccc4[C@@](C)(O)[C@H]3C[C@@H]12`, the outcome was inactive.

Take `COP(=S)(OC)SCN1C(=O)c2ccccc2C1=O`: the outcome was inactive.

With `Nc1cc(Cl)cc(C(=O)O)c1Cl`, the result was inactive.

In the case of `Cc1ccc(N)c(N)c1`, the result was inactive.

Turning to `N#CC(Br)(Br)C(N)=O`, the outcome was inactive.

With `CCC[CH2][Sn]([Cl])([CH2]CCC)[CH2]CCC`, the AC50 is 31.8 µM (active) and 46 µM (active).

In the case of `CCCCC(CC)COC(=O)c1ccc(C(=O)OCC(CC)CCCC)c(C(=O)OCC(CC)CCCC)c1` (stereo not given), the outcome was inactive.

Consider `Clc1ccc(C(c2ccc(Cl)cc2)C(Cl)(Cl)Cl)cc1`, for which the AC50 was 60.7 µM (active) and 31.1 µM (active); the outcome was inactive.

As to `CCC(C)c1ccc(O)cc1` (stereo not given), the result was inactive.

With `O=[N+]([O-])c1ccc(Oc2ccc(Cl)cc2Cl)cc1`, the outcome was inactive.

`Clc1ccc(C(c2ccc(Cl)cc2)C(Cl)Cl)cc1`: the outcome was inactive and the AC50 was 68 µM (active).
